Bioassay records from PubChem BioAssay.
sPLA2-III inh: Inhibits HGIII-sPLA2 liposome hydrolysis, primary screen; actives 0.56% (n = 370,000); QFRET BODIPY PC-A2 liposome hydrolysis, fluorescence; inhibition, % at 12.2 µM; AID 743126; Q9NZ20;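 active = inhibition above mean plus 3 SD of compounds lying within the high and low control bounds, cut at about 19% in these data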;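 note: 0% = median of test compound wells and 100% = no enzyme DMSO wells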
CendR NRP1 mod: modulators of CendR peptide binding to human neuropilin-1; AID 602438; actives 0.85% (n = 360,000); O14786; inhibition, % at 25 µM; FAM-RPARPAR peptide binding to NRP-1, fluorescence polarization;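 active = inhibition or corrected inhibition above about 18%, plus a signal ratio from 0.5 to 1.5, limit read from the data, passing the limit was not always enough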
ADAM17 inh: inhibitors of human ADAM17; AID 720648; P78536; inhibition, % at 6.95 µM; recombinant ADAM17, EDANS/DABCYL FRET peptide cleavage; actives 0.83% (n = 370,000);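 active = inhibition above the mean of compounds lying between control limits plus 3 SD, set per campaign, cut at about 8.5% in these data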;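 note: 0% = DMSO-only wells as the low control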
Target sequence (P78536 215-824 limits assumed): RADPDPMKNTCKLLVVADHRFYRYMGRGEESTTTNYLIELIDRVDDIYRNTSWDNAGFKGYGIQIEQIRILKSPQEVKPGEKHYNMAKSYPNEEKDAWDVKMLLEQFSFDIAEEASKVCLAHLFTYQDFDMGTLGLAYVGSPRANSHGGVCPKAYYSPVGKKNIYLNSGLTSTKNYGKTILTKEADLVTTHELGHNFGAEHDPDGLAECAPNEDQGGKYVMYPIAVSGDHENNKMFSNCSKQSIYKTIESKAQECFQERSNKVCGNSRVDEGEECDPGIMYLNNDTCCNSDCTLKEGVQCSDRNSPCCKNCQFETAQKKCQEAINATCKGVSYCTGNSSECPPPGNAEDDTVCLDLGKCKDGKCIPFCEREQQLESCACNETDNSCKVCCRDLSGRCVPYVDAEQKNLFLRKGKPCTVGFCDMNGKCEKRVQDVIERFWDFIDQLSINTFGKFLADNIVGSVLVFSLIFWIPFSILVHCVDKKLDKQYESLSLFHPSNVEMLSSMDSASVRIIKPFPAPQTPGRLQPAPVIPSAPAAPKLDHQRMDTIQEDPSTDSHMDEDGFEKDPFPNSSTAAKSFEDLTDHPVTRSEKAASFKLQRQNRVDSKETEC
proKLK7 act: activates the human kallikrein-7 zymogen. P49862. purified proKLK7, EDANS-DABCYL substrate fluorescence; 100% is mature enzyme control, 0% vehicle. activation, % at 7 µM. actives 0.9% (n = 370,000). AID 652039;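 active = activation above the mean of all tested compounds plus 3 SD, computed per campaign excluding outliers beyond control limits, cut at about 13% in these data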
ADAM10 inh: inhibitors of human ADAM10. inhibition, % at 7 µM. recombinant ADAM10, EDANS/DABCYL FRET peptide cleavage, 3 h. actives 0.62% (n = 370,000). O14672;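 active = inhibition above a per-campaign cutoff equal to the mean of compounds falling between control-based bounds plus 3 SD, cut at about 20% in these data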;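 note: 0% = DMSO wells while the 100% control is not disclosed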
hGIII sPLA2 conf: human GIII-sPLA2 inhibition, confirmation. shares compounds with sPLA2-III inh. recombinant hGIII-sPLA2, BODIPY PC-A2 QFRET fluorescence. actives 34% (n = 2,000). inhibition, % at 12.2 µM;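 active = mean inhibition across triplicates above the hit cutoff set in the earlier primary screen, cut at about 19% in these data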;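 note: 0% = enzyme with DMSO and 100% = DMSO wells lacking enzyme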
BODIPY interf: counter-screen for HGIII-sPLA2 inhibitors: 535nm fluorescence interference; BODIPY FL product fluorescence interference, QFRET; actives 8.5% (n = 2,000); AID 743282; shares compounds with sPLA2-III inh; inhibition, % at 12.2 µM;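 active = average inhibition above the solvent-only control mean plus 3 SD, cut at about 6% in these data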;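 note: 0% = DMSO with substrate plus product and 100% = DMSO with substrate alone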
535nm interf DR: 535nm optical interference dose response, HGIII-sPLA2 counter-screen | shares compounds with sPLA2-III inh | BODIPY FL product fluorescence interference, cell-free | IC50, µM | 240 tested, under 10 active | AID 743455;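 active = IC50 at or below 10 µM; inactive = IC50 above 10 µM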
The depositor's hits bear a star; ! = not confirmed by another sample. Hits are enriched below; roughly 3.4% of the tested compounds scored in any of these assays.

Screening COc1cccc(-n2c(N)c(C#N)c3ccc([N+](=O)[O-])cc3c2=O)c1 returned sPLA2-III inh 25.8*, ADAM17 inh -4.0, proKLK7 act -0.4, ADAM10 inh -8.1, hGIII sPLA2 conf 5.8 and BODIPY interf -0.8.
`CCCC[C@H](C(=O)N(C)c1ccccc1)[C@@H](O)c1ccc2ccccc2c1` gave sPLA2-III inh 1.9, ADAM17 inh 1.1, proKLK7 act 0.5 and ADAM10 inh 6.7.
`Cc1ccc(S(=O)(=O)N2CCCC(N3CCOCC3)C2)cc1Cl` (centres undefined) gave sPLA2-III inh 19.4*, CendR NRP1 mod 7.5, ADAM17 inh -3.7, proKLK7 act 0.5, ADAM10 inh -8.4, hGIII sPLA2 conf -2.2 and BODIPY interf -9.5.
For CC1CCCN(C(=S)Nc2ccc3nc4n(c(=O)c3c2)CCCCC4)C1 (centres undefined) the results were sPLA2-III inh 26.6*, CendR NRP1 mod -3.6, ADAM17 inh -22.2, proKLK7 act -0.1, ADAM10 inh -87.0, hGIII sPLA2 conf 10.2 and BODIPY interf -10.3.
`NC(=S)NN=Cc1nccc2c(C(F)(F)C(F)(F)C(F)(F)F)cccc12` gave sPLA2-III inh 31.4*, CendR NRP1 mod -6.4, ADAM17 inh -5.9, proKLK7 act 0.3, ADAM10 inh -30.1, hGIII sPLA2 conf 38.6*, BODIPY interf -4.4 and 535nm interf DR >122.
For CC1(C)Cc2ccccc2-c2nnnn21 the results were sPLA2-III inh 23.0*, CendR NRP1 mod 2.8, ADAM17 inh 4.1, proKLK7 act -0.3, ADAM10 inh -4.0, hGIII sPLA2 conf 4.5 and BODIPY interf -3.5.
Screening CC/C(=C\c1ccc(N(C)C)cc1)c1ccncc1 returned sPLA2-III inh 22.6*, CendR NRP1 mod -2.5, ADAM17 inh -5.1, proKLK7 act -0.7, ADAM10 inh -21.0, hGIII sPLA2 conf 19.6* and BODIPY interf -0.4.
For CCC1=C(OC(=O)N(CC)CC)N2C(=O)OC(=NCc3ccccc3)[C@]2(C)[C@H]2C1=CC[C@H]1C(=O)N(CC)C(=O)[C@H]12 the results were sPLA2-III inh 6.1, CendR NRP1 mod 10.1, ADAM17 inh -1.8, proKLK7 act 0.2 and ADAM10 inh -6.1.
Screening C#CCN(C[C@H]1[C@H](OC(=O)Nc2c(C)noc2C)[C@H](OC(=O)Nc2c(C)noc2C)CN(C(=O)OC(C)C)N1C(=O)OC(C)C)S(=O)(=O)c1ccc(C)cc1 returned sPLA2-III inh -18.3, ADAM17 inh 5.3, proKLK7 act 0.4 and ADAM10 inh 5.1.
CCOC(=O)[C@@H]1c2[nH]c3ccccc3c2C[C@@]2(C(=O)OC)C=CCN12 was read as sPLA2-III inh 14.5, ADAM17 inh -21.1, proKLK7 act 0.6 and ADAM10 inh -46.8.
`COc1ccccc1CNC(=O)N1CCC(c2nc3ccc(Cl)cc3[nH]2)CC1` gave sPLA2-III inh -2.5, ADAM17 inh -1.2, proKLK7 act 0.5 and ADAM10 inh -3.2.
`Cc1ccc2[nH]c(=O)c(CN(CCCO)S(=O)(=O)c3c(C)ccc4nsnc34)cc2c1` gave sPLA2-III inh -2.8, CendR NRP1 mod 11.4, ADAM17 inh 0.8, proKLK7 act -0.7 and ADAM10 inh -11.7.
Screening Cc1ccc(-c2cc(C(=O)Nc3ccccc3C(N)=O)c3ccccc3n2)o1 returned sPLA2-III inh -0.2, CendR NRP1 mod -33.5, ADAM17 inh -12.9, proKLK7 act 0.4 and ADAM10 inh -30.6.
For O=[N+]([O-])c1ccc(N2N=C(c3ccco3)CC2c2ccccc2)cc1 (centres undefined) the results were sPLA2-III inh 22.9*, CendR NRP1 mod -162.7, ADAM17 inh 5.5, proKLK7 act 0.1, ADAM10 inh 14.3, hGIII sPLA2 conf 20.1* and BODIPY interf 9.3*.
Screening C=CCN1C(C(=O)OC)CN(Cc2cn(Cc3ccc(C)cc3)nn2)CCS1(=O)=O (centres undefined) returned sPLA2-III inh 3.4, ADAM17 inh 1.2, proKLK7 act 0.2 and ADAM10 inh 1.3.
For COc1ccc(C2NCCc3c2[nH]c2ccccc32)cc1CSc1nc2ccccc2s1 (centres undefined) the results were sPLA2-III inh 19.8*, CendR NRP1 mod -19.3, ADAM17 inh 6.7, proKLK7 act -0.4, ADAM10 inh 19.2, hGIII sPLA2 conf -2.3 and BODIPY interf -3.9.
CN1CCc2ccccc2CC1=O was read as sPLA2-III inh 20.4*, CendR NRP1 mod 1.3, ADAM17 inh 4.8, proKLK7 act -0.1, ADAM10 inh -12.0, hGIII sPLA2 conf -1.0 and BODIPY interf -5.4.
CCc1ccc(Nc2nc(N)nc(CSc3nc4ccccc4s3)n2)cc1 was read as sPLA2-III inh 23.8*, CendR NRP1 mod 0.7, ADAM17 inh 0.9, proKLK7 act -0.5, ADAM10 inh -6.4, hGIII sPLA2 conf -3.1 and BODIPY interf 0.0.
`Cc1ccc([N+](=O)[O-])c(-c2n[nH]c(=S)n2-c2cccc(Cl)c2)c1` gave sPLA2-III inh 31.4*, CendR NRP1 mod 8.7, ADAM17 inh -0.6, proKLK7 act -0.5, ADAM10 inh 2.3, hGIII sPLA2 conf 22.5* and BODIPY interf 6.6*.
Screening S=C(NCC1CCCO1)Nc1ccc(Cl)cc1Cl (centres undefined) returned sPLA2-III inh 24.5*, CendR NRP1 mod -0.5, ADAM17 inh 4.7, proKLK7 act -0.5, ADAM10 inh -14.1, hGIII sPLA2 conf 3.2 and BODIPY interf -3.9.
Screening O=C(OC12CCCN(C1)/C(=C/c1ccccc1)C2)c1ccc(Cl)cc1 (centres undefined) returned sPLA2-III inh -5.5, ADAM17 inh 6.1, proKLK7 act 0.1 and ADAM10 inh 17.8.
`CCC(C)NC(=O)CCSc1ccc(C)cc1` (centres undefined) gave sPLA2-III inh 19.3*, CendR NRP1 mod 7.2, ADAM17 inh -0.2, proKLK7 act -0.5, ADAM10 inh -3.8, hGIII sPLA2 conf 0.8 and BODIPY interf -3.9.
CC(C)Cc1c2c([nH]c(=S)c1C#N)CCCC2 was read as sPLA2-III inh 20.3*, CendR NRP1 mod -1.3, ADAM17 inh 4.9, proKLK7 act 0.7, ADAM10 inh 7.3, hGIII sPLA2 conf 30.4*, BODIPY interf 2.4 and 535nm interf DR >122.
`CC(C)c1ccc2c(c1)CC[C@H]1[C@](C)(CN)CCC[C@]21C` gave sPLA2-III inh 21.3*!, CendR NRP1 mod -10.4, ADAM17 inh -8.0, proKLK7 act 0.5, ADAM10 inh -8.3, hGIII sPLA2 conf 21.0* and BODIPY interf -27.8.
